Structures can show the parent of a compound that is named as a salt. ± gives the standard deviation of the averaged measurements. Among all 1,000 compounds or so, about 15 (2%) showed an effect of 50% or more. Many of the other results were omitted from the sample, so strong results are more common in it than they were.
The compounds below were run on HFF (assay: uninfected host cell viability relative to vehicle control; higher = less host cell toxicity). Conditions: 5 µM; 72 h; oxygen 21 %.

SMILES | uninfected host cell viability
C[C@H]1CCC/C=C/[C@@H]2C[C@H](O)C[C@H]2[C@H](O)/C=C/C(=O)O1 [Brefeldin A] | 45.4 ± 4%
Cc1[nH]c2ccc(Cl)cc2c1C1=CCNCC1 | 75.1 ± 2%
O=[N+]([O-])c1cc(O)c(O)c([N+](=O)[O-])c1 | 95.7 ± 4.9%
NC1(c2ccccc2Cl)CCCCC1=O (stereo not given) [Norketamine hydrochloride] | 97.41 ± 0.47%
CCOC(=O)c1ncc2[nH]c3ccc(OCc4ccccc4)cc3c2c1COC | 103 ± 4.4%
N#Cc1ccc(N2CCN(C(=O)COc3ccc4[nH]cc(CCN)c4c3)CC2)cc1 [Donitriptan hydrochloride] | 98.31 ± 0.13%
c1ccc(CC(c2ccccc2)N2CCCCC2)cc1 (racemic) [(±)-1-(1,2-Diphenylethyl)piperidine maleate] | 89.8 ± 6.6%
N[C@H](C(=O)O)c1cc(O)no1 [Ibotenic acid] | 85 ± 3.7%
CC(C)NCC(O)c1ccc(N)c(C#N)c1 (stereo not given) [Cimaterol] | 84.5 ± 2.1%
O=C1NC(=O)c2c1c1c3ccccc3[nH]c1c1[nH]c3ccccc3c21 [Arcyriaflavin A] | 83.56 ± 0.33%
c1ccc2c(c1)[I+]c1ccccc1-2 [Diphenyleneiodonium chloride] | 30.8 ± 3.4%
Oc1ccc2c3c1O[C@H]1c4[nH]c5ccccc5c4C[C@@]4(O)[C@@H](C2)N(CC2CC2)CC[C@]314 [Naltrindole hydrochloride] | 81.09 ± 0.49%
O=C1NC(=O)c2c1c1c3ccccc3n3c1c1c2c2ccccc2n1[C@H]1CC[C@@H]3O1 | 39.2 ± 11%
CC(C)C[C@@H](N)C1(c2ccc(Cl)cc2)CCC1 | 91.72 ± 0.29%
NCCc1c[nH]c2ccc(C(N)=O)cc12 [5-Carboxamidotryptamine maleate] | 91.33 ± 0.078%
Oc1ccc2c3c1O[C@H]1c4[nH]c5c(c4C[C@@]4(O)[C@@H](C2)N(CC2CC2)CC[C@]314)C[C@@]1(O)[C@H]2Cc3ccc(O)c4c3[C@@]1(CCN2CC1CC1)[C@H]5O4 [nor-Binaltorphimine dihydrochloride] | 85.23 ± 0.22%
CN1Cc2ccccc2[C@@H]2c3cccc4[nH]cc(c34)C[C@H]21 | 86.3 ± 3.7%
NC(=S)N/N=C/c1coc2ccccc2c1=O.[Cl][Cu][Cl] | 98.2 ± 1.8%
CCN(CC)CCO[C@H]1CC[C@@]2(C)C(=CC[C@@H]3[C@@H]2CC[C@]2(C)C(=O)CC[C@@H]32)C1 | 104 ± 3.5%
O[C@H]1[C@H](O)[C@@H](O)CN2CC[C@H](O)[C@H]12 [Castanospermine] | 82.95 ± 0.65%
CC(=O)[C@H]1CC[C@H]2[C@@H]3CC[C@H]4C[C@](C)(O)CC[C@]4(C)[C@H]3CC[C@]12C [Ganaxolone] | 95 ± 1.5%
C[C@@H](N)Cc1cnc[nH]1 [(R)-(-)- α-Methylhistamine dihydrobromide] | 89.841 ± 0.031%
COC1(C[S@+]([O-])c2ccccc2)CCN(CCc2c[nH]c3ccc(F)cc23)CC1 | 80.8 ± 2.7%
O=C1/C(=C/c2ccccc2)C[C@@]2(O)[C@H]3Cc4ccc(O)c5c4[C@@]2(CCN3CC2CC2)[C@H]1O5 [BNTX maleate] | 22.2 ± 1.1%
C[C@@]12C(=O)OC(=O)[C@]1(C)[C@H]1CC[C@@H]2O1 [Cantharidin] | 19.7 ± 1.6%

— the supplement of paper PMC4894684
